The values below come from PubChem BioAssay (Tox21).

The source made the active and inactive calls. Where a call stands in place of a potency, no number is given. The call rests on the fitted dose curve; in most records, active means well fitted curve in the direction sought with a large enough effect in the repeat runs; inconclusive means weak or mixed curves; inactive means flat fitted curve, though single readings scatter. Positions of bridges follow the written chain, without caps; N, C: chain ends. Non-standard residues stand in square brackets, D forms with d. Residues, ends and D or L forms follow the SMILES beside them. *: point of attachment. X2 = CC[C@H](C)CCCCC(=O)*; Dab = NCC[C@H](N)C(=O)O

A short description of this assay: qHTS assay to test for compound auto fluorescence at 535 nm (green) in HepG2 cell free culture (AID 720686). The conditions noted are these: Cell-free medium, green autofluorescence 485/535 nm; series mostly up to 46 µM. From the text: U.S. Tox21 Program National Center for Advancing Translational Sciences [NCATS] NIH Chemical Genomics Center [NCGC] U.S. Environmental Protection Agency [EPA] National Institutes of Environmental Health Sciences [NIEHS] National Toxicology Program [NTP] U.S. Food and Drug Administration [FDA] Tox21 Assay Overview: Compound auto fluorescence often interferes with screening of the compound library against various biological targets and signaling pathways. Some of these compounds may have fluorophoric properties. Such properties may interfere with the assay outputs resulting in false positives and/or negatives. To decrease such complications and ensure the compound activities are relevant in terms of biological response, the Tox21 10K compound library was screened for auto fluorescence. From the fluorophores used as reporter signals in our screening assays, the auto fluorescence equivalencies of compounds against three fluorophores have been evaluated: Triamterene, Fluorescein and Rose Bengal sodium for blue, green and red fluorescence, respectively. The fluorescence intensities were measured using Excitation/Emission wavelengths at 405/460nm, 485/535nm and 540/590nm for blue, green and red labels, respectively. This assay includes the green fluorescence data.
Tox21 Assay Protocol Summary: 5 uL of culture medium (MEM containing 10% FBS) per well was dispensed into black wall/clear bottom 1536-well plates using a Multidrop Combi Dispenser (ThermoFisher Scientific, Waltham, MA). After 23 nL compound or DMSO vehicle was transferred into assay plate by a pintool work station (Kalypsys, San Diego, CA), fluorescence intensities in the assay plates were measured by an Envision (PerkinElmer, Shelton, CT) plate reader using three labels for measuring blue, green and red fluorescence at […] 460, 535 and 590nm respectively.
(In general: qHTS replaces the single test concentration by a dilution series.)
`COc1ccc(CCNCC(O)COc2cccc(C)c2)cc1OC` (stereo not given): the Potency entry is “inactive”.

Turning to `CC(C)(CO)[C@@H](O)C(=O)NCCC(=O)NCCSSCCNC(=O)CCNC(=O)[C@H](O)C(C)(C)CO`, the Potency entry was “inactive”.

Consider `CN1CCCC(CN2c3ccccc3Sc3ccccc32)C1` (stereo not given), for which the Potency result is “inactive”.

Take `CC[C@H](C)CCCCC(=O)N[C@@H](CCN)C(=O)N[C@H](C(=O)N[C@@H](CCN)C(=O)N[C@H]1CCNC(=O)[C@@H]([C@H](C)O)NC(=O)[C@H](CCN)NC(=O)[C@H](CCN)NC(=O)[C@H](CC(C)C)NC(=O)[C@@H](CC(C)C)NC(=O)[C@H](CCN)NC1=O)[C@@H](C)O` (X2-[Dab]T[Dab][Dab][Dab][dL]L[Dab][Dab][dT]; lactam 4-C): the Potency entry was “inactive”.

Turning to `OC[C@H]1O[C@@H](n2cnc3c2NC=NC[C@H]3O)C[C@@H]1O`, the Potency result was “inactive”.

Turning to `CCC(CN)CC(C)CCNCC(O)CNCC(C)CC(CC)CN` (stereo not given), the Potency entry was “inactive”.

For `CC(O)CN(C)C` (stereo not given), the Potency result was “inactive”.

On to `CCN(CC)c1ccc(N=Nc2ccc(S(=O)(=O)N(C)C)cc2)c(S(=O)(=O)NCC[n+]2ccccc2)c1`, for which the Potency result is “inactive”.

As for `O=C(O)c1ccc(OCCn2ccnc2)cc1`, the Potency entry is “inactive”.

As to `CCCCCC(O)/C=C/C=O` (stereo not given), the Potency entry is “inactive”.

With `O=C(Nc1ccc(/C=C/c2ccc(NC(=O)c3cc(S(=O)(=O)O)c4cccnc4c3O)cc2S(=O)(=O)O)c(S(=O)(=O)O)c1)c1cc(S(=O)(=O)O)c2cccnc2c1O`, the Potency result was “inactive”.

In the case of `CCCCC(=O)OCC(=O)[C@]1(O)Cc2c(O)c3c(c(O)c2[C@@H](O[C@H]2C[C@H](NC(=O)C(F)(F)F)[C@H](O)[C@H](C)O2)C1)C(=O)c1c(OC)cccc1C3=O`, the Potency entry was “inactive”.

In the case of `O=C1O[C@H]2[C@H](O)[C@@H]1OC(O)[C@H]2O` (stereo not given in full), the Potency result is “inactive”.

As to `Cn1c(=O)c2c(ncn2CCOC(=O)C(C)(C)Oc2ccc(Cl)cc2)n(C)c1=O`, the Potency result was “inactive”.

For `Nc1ncnc2c1ncn2CCOCP(=O)(O)O`, the Potency entry is “inactive”.

Consider `C/C1=C2N=C(/C=C3N=C(/C(C)=C4\[N-][C@@](C)([C@@H]5N=C1[C@](C)(CCC(=O)NCC(C)OP(=O)(O)O[C@H]1[C@@H](O)[C@@H](n6cnc7cc(C)c(C)cc76)O[C@@H]1CO)[C@H]5CC(N)=O)[C@@](C)(CC(N)=O)[C@@H]4CCC(N)=O)[C@@](C)(CC(N)=O)[C@@H]\3CCC(N)=O)C(C)(C)[C@@H]/2CCC(N)=O.CC(=O)O.[Co]` (stereo not given in full), for which the Potency result is “inactive”.

As for `CO[C@H]1C[C@@H]2CC[C@@H](C)[C@@](O)(O2)C(=O)C(=O)N2CCCC[C@H]2C(=O)O[C@H]([C@H](C)C[C@@H]2CC[C@@H](OC(=O)C(C)(CO)CO)[C@H](OC)C2)CC(=O)[C@H](C)/C=C(\C)[C@@H](O)[C@@H](OC)C(=O)[C@H](C)C[C@H](C)/C=C/C=C/C=C/1C`, the Potency entry was “inactive”.

In the case of `OC1OC[C@@H](O)[C@H](O)[C@@H]1O` (stereo not given in full), the Potency entry is “inactive”.

In the case of `CC1(C)C2CC[C@]3(C)[C@H](C(=O)C=C4[C@@H]5C[C@@](C)(C(=O)O)CC[C@]5(C)CC[C@]43C)[C@@]2(C)CC[C@@H]1O[C@H]1O[C@H](C(=O)O)[C@@H](O)[C@H](O)[C@H]1O[C@@H]1O[C@H](C(=O)O)[C@@H](O)[C@H](O)[C@H]1O` (stereo not given in full), the Potency entry is “inactive”.

As to `COc1ccc(-c2noc(CC(=O)O)c2-c2ccc(OC)cc2)cc1`, the Potency entry is “inactive”.

Turning to `CC(=O)N[C@@H](CC(=O)N[C@@H](CCC(=O)O)C(=O)O)C(=O)O`, the Potency entry was “inactive”.

For `CC1(C)C(\C=C/C=C\C=C/C=C2/N(CCCCS(=O)(=O)O)c3ccc4ccccc4c3C2(C)C)=[N+](CCCCS(=O)(=O)[O-])c2ccc3ccccc3c21`, the Potency entry is “inactive”.

Consider `C/C=C(/CC[C@@H](C)[C@H]1CC[C@H]2C3=CC[C@H]4[C@H](C)[C@@H](O)CC[C@]4(C)[C@H]3CC[C@]12C)C(C)C`, for which the Potency entry is “inactive”.

Regarding `CN(C)CCCN1c2ccccc2C(C)(C)c2ccccc21`, the Potency result was “inactive”.

In the case of `C=C1/C(=C\C=C2/CCC[C@]3(C)[C@@H]([C@H](C)OCCC(C)(C)O)CC[C@@H]23)C[C@@H](O)C[C@@H]1O`, the Potency result was “inactive”.

Consider `O=C(NCCNCC(O)COc1ccc(O)cc1)N1CCOCC1` (stereo not given), for which the Potency entry was “inactive”.

Take `O=[N+]([O-])c1c(Cl)cccc1-c1c[nH]cc1Cl`: the Potency result is “inactive”.

For the molecule `CCCc1nc(C(C)(C)O)c(C(=O)OCc2oc(=O)oc2C)n1Cc1ccc(-c2ccccc2-c2nn[nH]n2)cc1`, the Potency entry was “inactive”.

As for `CC(=O)Nc1c(I)c(C(=O)O)c(I)c(N(C)C(C)=O)c1I`, the Potency entry was “inactive”.

`O=C(Cn1c(=O)sc2ccc(Cl)cc21)N1CCN(CCO)CC1`: the Potency result is “inactive”.

Turning to `CNC(=O)[C@H](Cc1c[nH]c2ccccc12)NC(=O)[C@@H](CC(=O)NO)CC(C)C`, the Potency entry was “inactive”.

As to `CN(C)CCC=C1c2ccccc2C(C)(C)c2ccccc21`, the Potency result is “inactive”.

As to `OCC(O)CO`, the Potency result is “inactive”.

As to `Cc1cc(/C=C/c2ccc3cc(N(C)C)ccc3[n+]2C)c(C)n1-c1ccccc1`, the Potency entry is “inactive”.

For `O=C1N=C2SCCN2C(=O)C1Cc1ccc(Cl)cc1` (stereo not given), the Potency entry is “inactive”.

On to `CS(=O)(=O)Nc1cc2occ(NC=O)c(=O)c2cc1Oc1ccccc1`, for which the Potency entry is “inactive”.

For `C=C[C@]1(C)C[C@@H](OC(=O)CSC(C)(C)CNC(=O)[C@H](N)C(C)C)[C@]2(C)[C@H](C)CC[C@]3(CCC(=O)[C@H]32)[C@@H](C)[C@@H]1O`, the Potency entry is “inactive”.

On to `O=C(c1cc2ccccc2o1)N1CCN(Cc2ccccc2)CC1`, for which the Potency result is “inactive”.

Regarding `OC[C@H]1O[C@@H](O[C@H]2[C@H](O)[C@@H](O)[C@H](O)O[C@@H]2CO)[C@H](O)[C@@H](O)[C@@H]1O`, the Potency result was “inactive”.

For the molecule `O=C(O)c1cc(N=Nc2ccc(O)c(C(=O)O)c2)ccc1O`, the Potency entry was “inactive”.
